# Measurements: the supplement of paper PMC10849652
# Of roughly 8,800 targets only a part is listed; those with a hit were picked by preference. About 0.5% of all pairs of compound and target were hits. A number with no mark means an inactive call.
# Tests used:
# Assay in all cases: log2 fold change, soluble protein after heating vs DMSO (PISA); higher = thermal stabilisation; K562 lysate, 10 uM; active = over 0.2 and 3.5 SD of the protein, either way, in both replicates (recomputed)
# lapatinib = compound: CS(=O)(=O)CCNCc1ccc(-c2ccc3ncnc(Nc4ccc(OCc5cccc(F)c5)c(Cl)c4)c3c2)o1 [lapatinib]
# Outline: (§1)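 Values give the log-two fold change in thermal stability against solvent controls, from duplicates. Crude K562 extract at 1 mg/mL protein, made by dounce homogenisation in PBS pH 7.4 with 1 mM MgCl2, was treated with 10 μM compound for 30 min. After 3 min heating across 48°C-58°C, aliquots were pooled, adjusted to 0.5% NP-40 at 4°C and centrifuged at 21,000xg for 90 min. The supernatant was measured by TMTpro 16plex LC-MS/MS with channel sums equalised.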
# pictilisib = compound: CS(=O)(=O)N1CCN(Cc2cc3nc(-c4cccc5[nH]ncc45)nc(N4CCOCC4)c3s2)CC1 [pictilisib]
# Outline: as §1
# crizotinib = compound: C[C@@H](Oc1cc(-c2cnn(C3CCNCC3)c2)cnc1N)c1c(Cl)ccc(F)c1Cl [crizotinib]
# Outline: as §1
# [1] = compound: C[C@H](C1=CC=C(C=C1)C(=O)NC2=C3C=CNC3=NC=C2)N
# Outline: as §1
# duvelisib = compound: C[C@H](Nc1ncnc2nc[nH]c12)c1cc2cccc(Cl)c2c(=O)n1-c1ccccc1 [duvelisib]
# Outline: as §1
# gandotinib = compound: Cc1cc(Nc2cc(CN3CCOCC3)c3nc(C)c(Cc4ccc(Cl)cc4F)n3n2)n[nH]1 [gandotinib]
# Outline: as §1
# tozasertib = compound: Cc1cc(Nc2cc(N3CCN(C)CC3)nc(Sc3ccc(NC(=O)C4CC4)cc3)n2)n[nH]1 [tozasertib]
# Outline: as §1
# doramapimod = compound: Cc1ccc(-n2nc(C(C)(C)C)cc2NC(=O)Nc2ccc(OCCN3CCOCC3)c3ccccc23)cc1 [doramapimod]
# Outline: as §1
# bafetinib = compound: Cc1ccc(NC(=O)c2ccc(CN3CC[C@H](N(C)C)C3)c(C(F)(F)F)c2)cc1Nc1nccc(-c2cncnc2)n1 [bafetinib]
# Outline: as §1
# [2] = compound: Cc1cccc(CC(=O)N2CCc3c2ccc(-c2cn(C)c4ncnc(N)c24)c3F)n1
# Outline: as §1
# nilotinib = compound: Cc1cn(-c2cc(NC(=O)c3ccc(C)c(Nc4nccc(-c5cccnc5)n4)c3)cc(C(F)(F)F)c2)cn1 [nilotinib]
# Outline: as §1
# [3] = compound: Cc1nc(Nc2n[nH]c3c2CN(C(=O)N[C@H](CN(C)C)c2ccccc2)C3(C)C)c2sccc2n1
# Outline: as §1
# dasatinib = compound: Cc1nc(Nc2ncc(C(=O)Nc3c(C)cccc3Cl)s2)cc(N2CCN(CCO)CC2)n1 [dasatinib]
# Outline: as §1
# [4] = compound: Cc1ncc(-c2ccnc(Nc3ccc(S(C)(=O)=O)cc3)n2)n1C(C)C
# Outline: as §1
# [5] = compound: Cn1cc(-c2ccc3c(c2)CCN3C(=O)Cc2cccc(C(F)(F)F)c2)c2c(N)ncnc21
# Outline: as §1
# quisinostat = compound: Cn1cc(CNCC2CCN(c3ncc(C(=O)NO)cn3)CC2)c2ccccc21 [quisinostat]
# Outline: as §1
# tipifarnib = compound: Cn1cncc1[C@@](N)(c1ccc(Cl)cc1)c1ccc2c(c1)c(-c1cccc(Cl)c1)cc(=O)n2C [tipifarnib]
# Outline: as §1
# [6] = compound: NC(=O)Nc1cc(-c2cccc(F)c2)sc1C(=O)N[C@H]1CCCNC1
# Outline: as §1
# [7] = compound: NC(=O)c1cnc(N[C@@H]2CCCC[C@@H]2N)nc1Nc1cccc(-n2nccn2)c1
# Outline: as §1
# [8] = compound: NC1(c2ccc(-c3nc4ccn5c(=O)[nH]nc5c4cc3-c3ccccc3)cc2)CCC1
# Outline: as §1
# Sequence of UniProt Q14149 (Q14149 whole entry, looked up): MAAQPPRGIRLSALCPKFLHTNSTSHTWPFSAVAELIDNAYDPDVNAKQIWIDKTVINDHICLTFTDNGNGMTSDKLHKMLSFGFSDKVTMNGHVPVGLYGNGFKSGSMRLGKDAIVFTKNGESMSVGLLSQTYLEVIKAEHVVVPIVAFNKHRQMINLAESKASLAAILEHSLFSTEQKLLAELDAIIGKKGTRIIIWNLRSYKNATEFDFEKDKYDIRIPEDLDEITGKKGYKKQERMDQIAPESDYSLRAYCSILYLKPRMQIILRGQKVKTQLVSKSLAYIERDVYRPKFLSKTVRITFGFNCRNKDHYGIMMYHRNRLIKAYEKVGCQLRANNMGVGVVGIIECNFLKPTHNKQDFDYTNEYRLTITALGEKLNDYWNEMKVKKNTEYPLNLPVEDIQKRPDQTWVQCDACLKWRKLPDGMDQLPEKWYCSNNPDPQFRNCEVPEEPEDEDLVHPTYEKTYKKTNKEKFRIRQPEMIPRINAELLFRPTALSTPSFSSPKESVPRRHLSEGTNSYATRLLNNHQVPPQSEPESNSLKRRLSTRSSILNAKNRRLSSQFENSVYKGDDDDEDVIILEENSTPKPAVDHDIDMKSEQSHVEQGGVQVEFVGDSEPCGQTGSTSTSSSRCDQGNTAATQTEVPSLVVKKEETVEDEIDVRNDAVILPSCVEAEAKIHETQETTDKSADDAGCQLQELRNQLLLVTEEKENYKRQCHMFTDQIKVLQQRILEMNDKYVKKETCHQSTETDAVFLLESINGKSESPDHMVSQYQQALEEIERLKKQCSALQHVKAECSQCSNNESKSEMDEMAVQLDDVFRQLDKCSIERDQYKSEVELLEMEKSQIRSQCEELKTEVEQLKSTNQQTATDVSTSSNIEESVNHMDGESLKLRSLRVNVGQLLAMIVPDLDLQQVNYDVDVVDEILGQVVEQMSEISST
# Sequence of UniProt Q9NSK0 (Q9NSK0 whole entry, looked up): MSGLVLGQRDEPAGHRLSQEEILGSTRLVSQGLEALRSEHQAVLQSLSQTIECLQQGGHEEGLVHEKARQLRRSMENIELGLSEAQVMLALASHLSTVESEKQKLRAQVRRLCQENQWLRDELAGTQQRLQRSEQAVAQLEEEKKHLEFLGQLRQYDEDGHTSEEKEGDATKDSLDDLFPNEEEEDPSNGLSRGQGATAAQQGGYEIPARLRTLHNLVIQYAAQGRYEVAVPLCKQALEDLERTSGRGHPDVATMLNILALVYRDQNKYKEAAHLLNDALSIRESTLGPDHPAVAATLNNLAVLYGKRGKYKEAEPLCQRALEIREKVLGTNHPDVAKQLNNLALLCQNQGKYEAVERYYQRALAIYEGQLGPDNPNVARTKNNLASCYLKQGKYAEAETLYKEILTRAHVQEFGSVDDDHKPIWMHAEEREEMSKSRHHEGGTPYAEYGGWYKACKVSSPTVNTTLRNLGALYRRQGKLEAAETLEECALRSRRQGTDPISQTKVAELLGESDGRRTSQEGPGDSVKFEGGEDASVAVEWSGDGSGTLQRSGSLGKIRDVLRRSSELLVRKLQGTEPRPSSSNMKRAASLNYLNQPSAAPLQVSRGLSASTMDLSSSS
# Sequence of UniProt P11279 (P11279 whole entry, looked up): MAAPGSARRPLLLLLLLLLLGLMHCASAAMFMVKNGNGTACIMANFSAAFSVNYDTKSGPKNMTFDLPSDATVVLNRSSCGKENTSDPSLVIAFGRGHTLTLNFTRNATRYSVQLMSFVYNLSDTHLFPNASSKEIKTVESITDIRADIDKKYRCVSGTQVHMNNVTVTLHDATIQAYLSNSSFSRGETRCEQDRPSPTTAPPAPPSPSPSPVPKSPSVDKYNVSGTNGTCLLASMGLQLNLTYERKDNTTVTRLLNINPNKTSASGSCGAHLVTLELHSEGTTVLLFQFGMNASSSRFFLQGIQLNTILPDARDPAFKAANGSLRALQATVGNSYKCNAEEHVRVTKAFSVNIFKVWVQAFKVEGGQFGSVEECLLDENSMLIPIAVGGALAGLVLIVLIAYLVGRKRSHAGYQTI
# Sequence of UniProt P07948 (P07948 whole entry, looked up): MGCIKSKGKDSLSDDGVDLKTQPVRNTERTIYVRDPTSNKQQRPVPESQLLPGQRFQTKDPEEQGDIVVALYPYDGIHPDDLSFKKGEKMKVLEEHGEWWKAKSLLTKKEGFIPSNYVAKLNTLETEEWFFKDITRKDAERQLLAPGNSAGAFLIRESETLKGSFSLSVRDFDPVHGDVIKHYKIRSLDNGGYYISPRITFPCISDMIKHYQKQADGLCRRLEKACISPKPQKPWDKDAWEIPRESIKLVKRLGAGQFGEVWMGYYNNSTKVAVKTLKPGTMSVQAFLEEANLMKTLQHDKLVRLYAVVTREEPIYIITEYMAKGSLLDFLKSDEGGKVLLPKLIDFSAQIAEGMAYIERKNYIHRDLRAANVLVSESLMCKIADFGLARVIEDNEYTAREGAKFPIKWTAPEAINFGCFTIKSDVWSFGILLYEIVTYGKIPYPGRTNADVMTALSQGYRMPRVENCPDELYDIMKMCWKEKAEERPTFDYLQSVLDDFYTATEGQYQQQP
# Sequence of UniProt Q9H089 (Q9H089 whole entry, looked up): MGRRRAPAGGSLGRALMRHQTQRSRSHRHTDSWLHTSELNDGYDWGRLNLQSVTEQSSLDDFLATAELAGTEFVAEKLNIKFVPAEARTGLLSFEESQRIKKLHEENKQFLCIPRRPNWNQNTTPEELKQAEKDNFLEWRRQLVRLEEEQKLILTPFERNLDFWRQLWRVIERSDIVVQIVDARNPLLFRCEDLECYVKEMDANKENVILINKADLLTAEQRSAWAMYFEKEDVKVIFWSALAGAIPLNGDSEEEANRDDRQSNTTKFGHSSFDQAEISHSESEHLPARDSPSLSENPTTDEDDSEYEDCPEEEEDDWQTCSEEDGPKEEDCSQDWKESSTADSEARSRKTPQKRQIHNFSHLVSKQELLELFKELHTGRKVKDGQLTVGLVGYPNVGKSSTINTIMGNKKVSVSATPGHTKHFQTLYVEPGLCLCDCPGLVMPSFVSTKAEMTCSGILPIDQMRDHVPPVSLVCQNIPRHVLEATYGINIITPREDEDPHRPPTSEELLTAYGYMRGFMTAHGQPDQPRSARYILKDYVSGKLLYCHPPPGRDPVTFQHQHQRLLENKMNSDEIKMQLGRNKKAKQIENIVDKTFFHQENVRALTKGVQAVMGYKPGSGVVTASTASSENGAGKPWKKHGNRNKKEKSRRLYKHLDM
# Sequence of UniProt Q14693 (Q14693 whole entry, looked up): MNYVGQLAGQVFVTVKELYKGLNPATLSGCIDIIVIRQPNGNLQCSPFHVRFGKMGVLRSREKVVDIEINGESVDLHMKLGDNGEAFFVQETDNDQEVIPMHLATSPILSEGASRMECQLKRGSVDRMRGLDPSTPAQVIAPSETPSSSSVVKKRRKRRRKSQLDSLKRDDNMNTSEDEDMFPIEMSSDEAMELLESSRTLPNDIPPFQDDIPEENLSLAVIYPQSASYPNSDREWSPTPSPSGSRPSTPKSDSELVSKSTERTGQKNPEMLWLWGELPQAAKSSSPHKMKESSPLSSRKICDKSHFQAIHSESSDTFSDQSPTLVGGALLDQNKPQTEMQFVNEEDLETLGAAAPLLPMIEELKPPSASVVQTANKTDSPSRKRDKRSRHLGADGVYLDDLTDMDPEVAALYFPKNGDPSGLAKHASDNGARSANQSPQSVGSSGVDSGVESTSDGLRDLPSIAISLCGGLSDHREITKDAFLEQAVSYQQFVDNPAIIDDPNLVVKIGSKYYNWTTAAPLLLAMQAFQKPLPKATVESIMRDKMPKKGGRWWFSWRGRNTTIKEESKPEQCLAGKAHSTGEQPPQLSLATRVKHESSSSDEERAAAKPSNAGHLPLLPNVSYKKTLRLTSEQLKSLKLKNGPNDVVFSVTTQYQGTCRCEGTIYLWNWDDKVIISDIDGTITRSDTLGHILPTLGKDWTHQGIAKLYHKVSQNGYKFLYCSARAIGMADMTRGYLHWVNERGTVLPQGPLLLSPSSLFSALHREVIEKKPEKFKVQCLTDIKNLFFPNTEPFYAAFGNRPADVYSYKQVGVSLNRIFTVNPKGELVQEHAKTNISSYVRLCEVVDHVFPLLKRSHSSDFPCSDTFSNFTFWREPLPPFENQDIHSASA
# Sequence of UniProt P53667 (P53667 whole entry, looked up): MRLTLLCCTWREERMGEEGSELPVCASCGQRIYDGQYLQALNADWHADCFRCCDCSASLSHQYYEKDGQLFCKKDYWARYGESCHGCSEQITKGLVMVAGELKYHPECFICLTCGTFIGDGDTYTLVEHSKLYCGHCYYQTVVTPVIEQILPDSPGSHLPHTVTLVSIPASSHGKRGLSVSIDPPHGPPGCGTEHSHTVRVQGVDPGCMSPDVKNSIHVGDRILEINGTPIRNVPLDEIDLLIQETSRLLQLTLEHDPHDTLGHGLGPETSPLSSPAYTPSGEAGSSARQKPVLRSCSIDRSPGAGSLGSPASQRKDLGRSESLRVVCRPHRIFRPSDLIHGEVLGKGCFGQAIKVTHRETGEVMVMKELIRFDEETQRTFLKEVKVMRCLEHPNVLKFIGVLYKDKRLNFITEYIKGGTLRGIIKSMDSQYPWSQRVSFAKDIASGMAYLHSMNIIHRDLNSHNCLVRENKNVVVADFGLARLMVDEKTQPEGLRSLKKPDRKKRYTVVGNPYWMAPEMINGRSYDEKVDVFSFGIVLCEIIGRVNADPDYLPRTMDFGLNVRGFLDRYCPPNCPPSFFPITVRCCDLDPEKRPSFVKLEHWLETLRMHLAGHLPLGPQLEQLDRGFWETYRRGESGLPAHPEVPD
# Sequence of UniProt Q13015 (Q13015 whole entry, looked up): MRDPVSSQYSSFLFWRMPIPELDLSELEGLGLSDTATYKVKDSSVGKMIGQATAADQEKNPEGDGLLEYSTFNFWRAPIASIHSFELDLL
# Sequence of UniProt A9UHW6 (A9UHW6 whole entry, looked up): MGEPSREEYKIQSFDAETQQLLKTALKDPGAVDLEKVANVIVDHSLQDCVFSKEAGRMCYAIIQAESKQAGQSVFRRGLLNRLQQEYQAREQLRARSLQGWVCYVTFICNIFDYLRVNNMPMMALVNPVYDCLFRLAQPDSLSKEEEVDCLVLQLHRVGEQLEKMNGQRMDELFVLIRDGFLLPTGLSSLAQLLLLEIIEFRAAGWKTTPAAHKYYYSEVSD
Target,log2 fold change (lapatinib),log2 fold change (pictilisib),log2 fold change (crizotinib),log2 fold change [1],log2 fold change (duvelisib),log2 fold change (gandotinib),log2 fold change (tozasertib),log2 fold change (doramapimod),log2 fold change (bafetinib),log2 fold change [2],log2 fold change (nilotinib),log2 fold change [3],log2 fold change (dasatinib),log2 fold change [4],log2 fold change [5],log2 fold change (quisinostat),log2 fold change (tipifarnib),log2 fold change [6],log2 fold change [7],log2 fold change [8]
LIMK1 (UniProt P53667),0.049,-0.087,0.276,0.029,0.109,-0.03,0.096,-0.009,-0.348,0.138,-0.315,0.008,0.4,0.031,0.146,-0.145,0.102,0.126,0.118,
MLST8 (UniProt Q9BVC4),-0.028,-0.073,0.004,-0.034,-0.028,-0.055,0.078,0.08,-0.026,0.032,-0.011,-0.006,0.046,0.079,-0.041,-0.058,0.076,0.043,-0.065,-0.067
LAMP1 (UniProt P11279),-0.033,-0.014,-0.014,-0.496 (active),0.005,0.241 (active),-0.05,-0.044,-0.065,0.172,0.021,-0.033,-0.058,0.002,-0.036,-0.113,-0.012,0.016,-0.003,-0.017
MBLAC2 (UniProt Q68D91),-0.012,-0.008,0.025,-0.027,0.038,0.036,0.084,0.033,-0.049,0.006,0.028,-0.076,-0.003,-0.126,0.059,0.026,0.08,0,-0.005,0.005
LSG1 (UniProt Q9H089),-0.002,-0.044,-0.191,-0.099,-0.075,0.037,-0.03,0.085,-0.077,0.072,0.003,0.015,0.102,0.026,0.137,-0.091,-0.004,0.115,-0.014,0.032
MAP2K1 (UniProt Q02750),-0.065,-0.009,0.001,0.204,-0.021,-0.042,0.152,-0.002,-0.027,-0.047,-0.02,0.107,0.296 (active),0.057,-0.057,-0.064,-0.037,0.4 (active),0.033,-0.02
LPIN1 isoform 7 (UniProt Q14693),-0.052,-0.082,-0.035,-0.069,-0.097,-0.005,0.012,0.013,-0.04,0.097,-0.032,0.026,-0.107,0.182,0.028,-0.032,-0.104,0.035,-0.04,0.003
MBD2 (UniProt Q9UBB5),-0.009,0.017,0.006,-0.035,0.02,-0.004,0.029,0.045,-0.006,-0.032,0.012,0.007,-0.039,0,0.069,-0.014,-0.011,-0.009,-0.003,0.024
LTN1 isoform 3 (UniProt O94822),0.086,-0.017,-0.046,0.027,-0.029,-0.18,0.003,0.009,-0.071,0.007,0.006,-0.007,-0.086,-0.009,0.014,-0.023,-0.002,0.044,-0.016,-0.027
MMS22L (UniProt Q6ZRQ5),-0.101,-0.034,0.113,0.065,-0.106,-0.169,0.087,-0.018,-0.152,-0.029,0.033,0,0.026,-0.015,-0.007,-0.086,-0.013,0.041,-0.03,-0.06
MLLT11 (UniProt Q13015),0.051,0.237,0,0.025,0.002,0.329,0.087,0.447 (active),-0.017,0.084,0.068,0.03,-0.015,-0.051,-0.06,-0.029,-0.204,0.107,0.011,0.055
KLC4 isoform 3 (UniProt Q9NSK0),-0.002,-0.053,-0.027,0.019,0.029,-0.074,-0.021,0.034,-0.018,0.001,-0.023,0.047,-0.013,0.089,0.048,-0.018,-0.015,0.01,0.021,-0.003
LYN (UniProt P07948),-0.184,-0.036,0.093,-0.079,-0.042,0.551,0.11,0.026,0.763 (active),-0.005,0.158,0.218,0.457,-0.026,0.095,-0.125,-0.154,0.842 (active),0.084,-0.037
MIF4GD isoform 3 (UniProt A9UHW6),-0.008,-0.054,0.012,0.023,0.041,0.021,0.005,0.025,-0.03,0.013,-0.036,0.031,0.056,-0.015,0.039,-0.04,0.016,0.052,-0.032,-0.007
MORC3 (UniProt Q14149),0.021,-0.037,-0.02,0.005,-0.001,-0.053,0.001,0.024,-0.001,0.014,0.001,0.012,0.006,-0.015,0.046,-0.018,-0.01,0.037,-0.017,-0.004
MAPK3 (UniProt P27361),-0.028,0,-0.01,-0.021,-0.01,0.089,-0.038,-0.023,0.021,-0.043,0.009,0.272 (active),-0.026,0.141,-0.019,0.016,-0.013,0.022,0.094,-0.003
